Screens from PubChem.
Compounds with a hit are over-represented: about 4.1% of the library has one in this group of screens.
DAX1 inh-1: DAX1 (NR0B1) inhibitors, primary screen, cell-based, HEK293, Gal4-DAX1, luciferase luminescence | Nuclear receptor subfamily 0 group B member 1 (Homo sapiens), P51843 | HEK293 Gal4-DAX1 luciferase reporter | inhibition, % at 6.75 µM | actives 0.99% (n = 340,000) | AID 504766, 2011;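 active = inhibition above the mean over all tested compounds plus 3 SD, cut at about 4.2% in these data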;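 also: 0% = DAX1-transfected cells with DMSO and 100% = empty-vector control cells with DMSO; inhibition shows as a rise in luminescence from relieved DAX1 repression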
Target sequence (P51843 207-470 limits assumed): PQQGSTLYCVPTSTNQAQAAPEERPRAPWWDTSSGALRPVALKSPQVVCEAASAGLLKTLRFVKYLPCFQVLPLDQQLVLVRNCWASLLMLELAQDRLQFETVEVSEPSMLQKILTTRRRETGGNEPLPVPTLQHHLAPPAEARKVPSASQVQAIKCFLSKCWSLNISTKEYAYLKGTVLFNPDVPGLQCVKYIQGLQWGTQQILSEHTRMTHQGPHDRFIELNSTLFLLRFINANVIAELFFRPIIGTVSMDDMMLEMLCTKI
hcDAF-12 act: H. contortus DAF-12 nuclear receptor activators, primary screen, cell-based, luminescence, HEK293, lit1-tk-luc reporter | HEK293 hcDAF-12 lit1-tk-luc reporter; 0% DMSO, 100% Δ7-dafachronic acid | activation, % at 6.8 µM | actives 1.4% (n = 370,000);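 active = activation above the mean of all tested compounds plus 3 SD, cut at about 5.5% in these data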;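 also: 100% = response to 3 µM Δ7-dafachronic acid high control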
ssDAF12 agonist: S. stercoralis DAF-12 nuclear receptor activators, primary screen, cell-based, luminescence, HEK293, GRIP1 co-expression, lit1-tk-luc | Nuclear hormone receptor DAF-12 (Strongyloides stercoralis) | HEK293 ssDAF-12/GRIP1 lit1-tk-luc reporter; % of 3 µM dafachronic acid response | activation, % at 6.8 µM | actives 1% (n = 370,000);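 active = activation above the mean over all tested compounds plus 3 SD, cut at about 0.9% in these data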;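 also: 0% = DMSO-only wells and 100% = 3 µM delta7-dafachronic acid wells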
hgDAF-12 ag: H. glycines DAF-12 receptor agonists, primary screen, cell-based, luminescence, HEK293, GAL4 fusion, UAS-luciferase. Nuclear hormone receptor DAF-12 (Heterodera glycines), GAL4 fusion. HEK293 GAL4-hgDAF12 UAS-luciferase reporter, agonist luminescence; normalized to butyrate control. activation, % at 6.8 µM. actives 1.8% (n = 370,000). AID 687014, 2013;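 active = activation above a cutoff set at the mean of all screened compounds plus 3 SD, cut at about 10% in these data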;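 also: 0% = DMSO wells and 100% = sodium butyrate wells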
DAX1 inh-2: DAX1 (NR0B1) inhibitors on StAR promoter, primary screen, cell-based, luminescence, SF-1 (NR5A1), full-length DAX-1 | HEK293T StAR-luciferase reporter, SF-1/DAX-1 repression relief | actives 1.1% (n = 370,000) | inhibition, % at 6.8 µM;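 active = inhibition above the mean over all tested compounds plus 3 SD, cut at about 3.6% in these data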;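 also: 0% = DAX-1 cells with DMSO and 100% = cells lacking DAX-1 with DMSO; higher inhibition means more luminescence from relief of DAX-1 repression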
hgDAF12 conf: H. glycines DAF-12 receptor agonists, confirmation, cell-based, luminescence, HEK293, GAL4-LBD fusion; shares compounds with hgDAF-12 ag; HEK293 GAL4-hgDAF12 luciferase reporter, agonist mode; percent of butyrate response; activation, % at 6.8 µM; actives 80% (n = 3,300);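 active = mean activation over triplicate wells above the hit cutoff derived from the earlier primary screen, cut at about 11% in these data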;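 also: 0% = DMSO low control and 100% = 2 mM sodium butyrate high control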
LXR ag 2: LXR agonists, Gal4 luciferase reporter, confirmation, counter-screen for hgDAF-12 agonist project, cell-based, luminescence, HEK293, H. glycines campaign | shares compounds with hgDAF-12 ag | AID 743051, 2013 | activation, % at 6.8 µM | 3,300 tested, under 10 active | 24 h;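 active = mean activation of the triplicate above a set limit carried over from the primary screen, none filed active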
The depositor's hits bear a star; · = no result shown.

SMILES	DAX1 inh-1	hcDAF-12 act	ssDAF12 agonist	hgDAF-12 ag	DAX1 inh-2	hgDAF12 conf	LXR ag 2
CCCc1ccc(-c2cc(NC(=O)CSc3nnc(N)s3)n(-c3ccccc3)n2)cc1	1	5	0	14*	4.1*	19*	1
c1ccc(-c2nc3ccccc3o2)nc1	4	5	0	8	1	·	·
CCCN(CCC)CC(O)Cn1cc(/C=C/C(=O)c2cccs2)c2ccccc21 (centres undefined)	-1	5	-1	27*	0	0	0
COc1c(Cl)cccc1-c1cn2ccc(C)cc2n1	4	6.4*	1.3*	14*	3	15*	1
Cn1c(=O)c2[nH]c(SCC(=O)N3CCN(c4cccc(C(F)(F)F)c4)CC3)nc2n(C)c1=O	·	-2	-1	-3	-1	·	·
C/C(=N\NC(=O)c1ccc(F)cc1)c1cccc(NC(=O)c2cccc(F)c2)c1	0	3	-1	3	1	·	·
O=C1CSc2ccc(C(=O)N3CCCC(C(=O)N4CCOCC4)C3)cc2N1 (centres undefined)	·	1	-2	2	1	·	·
COC(=O)N1N=C(c2ccc(Br)cc2)CC1(O)C(F)(F)F (centres undefined)	0	1	1.6*	14*	3	11*	0
CCOC(=O)CC[C@@H]1CC[C@]2(CCCN(S(=O)(=O)c3ccccc3)C2)O1	·	-3	-1	2	0	·	·
COc1ccc(-c2cc(C(=O)N3CCCC3)no2)cc1	-2	5	0	14*	2	10	1
Cc1cccc(C(=O)Nc2sc3c(c2C#N)CCCCC3)c1	3	3	0	15*	2	17*	1
CN(C(=O)c1cccc(COc2ccc(Cl)cc2Cl)c1)c1ccccc1	-2	2	-1	13*	1	13*	1
COc1ccccc1C(=O)COC(=O)c1ccc(N(C)C)cc1	4.5*	5	0	16*	3	13*	1
c1ccc2cc(CSCc3nc4ccccc4[nH]3)ccc2c1	-2	1	0	0	0	·	·
O=c1c2ccccc2nnn1CSc1ccccc1	1	3	-1	16*	3.6*	14*	1
Nc1nnc(CC(=O)N/N=C/c2ccc(-c3cccc(C(=O)O)c3)o2)s1	-1	-1	-1	14*	2	3	0
CCOC(=O)[C@]12CCCCC/C=C\1N(Cc1ccc(OC)cc1)C(=O)[C@H]2CC(=O)N1CCCC1	·	0	-1	-3	-1	·	·
Cc1nn(-c2ccccc2)c(Cl)c1/C=N/NC(=O)c1ccc(CNc2ccccc2)o1	0	1	-2	2	0	·	·
O=C(Nc1ccc(Cl)cc1Cl)C1=Cc2ccccc2OC1	3	5	0	14*	3	18*	1
COc1ccc(/C=C2\CCC(C3CCCC3)C2=O)cc1 (centres undefined)	3	2	0	5	1	·	·
CSc1ccc(C2NC(=O)c3ccccc3N2)cc1 (centres undefined)	4.6*	3	0	15*	0	14*	0
COc1ccc(S(=O)(=O)Nc2c(C)cccc2C)cc1-n1cnnn1	0	-1	0	0	0	·	·
C=CCN1[C@H](CC(C)C)COc2cc(N3CCCC3)ccc2S1(=O)=O	·	-2	0	-2	-1	·	·
